# What was measured:
# Assay in all cases: PBM binding z-score (relative to random genomic background probes); higher = stronger binding; sequences stand for … in GC…GCGATTGACAGCGTAGAATGAAGG
# [1] = test system: RARb homodimer (NR concentration 270 nM)
# Summary of the method: (§1)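 On custom Agilent 4×180K arrays, double-stranded probes with 34-nt variable regions carried direct-repeat seeds, single-nucleotide variants, half-site ablations or random human genomic background. Ligand-free nuclear receptor dimers were applied for 1 h, and binding was read with antibodies against each partner (one per run). Binding z-scores come from regression-normalized fluorescence, with the random background probes as reference.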
# [2] = test system: RARg:RXRa (NR concentration 270 nM, RXRa partner concentration 90 nM)
# Summary of the method: as §1
# [3] = test system: RARg homodimer (NR concentration 270 nM)
# Summary of the method: as §1
# [4] = test system: RXRa DBDmut IVT, anti-RXR (DBD mutation: RXRa K156A/R161A, NR concentration 90 nM)
# Summary of the method: as §1
# [5] = test system: RXRa homodimer (NR concentration 180 nM)
# Summary of the method: as §1
# [6] = test system: THRa:RXRa (NR concentration 90 nM, RXRa partner concentration 90 nM)
# Summary of the method: as §1
# [7] = test system: THRa homodimer (NR concentration 90 nM)
# Summary of the method: as §1
# [8] = test system: VDR homodimer (NR concentration 270 nM)
# Summary of the method: as §1
Sequence,PBM binding z-score [1],PBM binding z-score [2],PBM binding z-score [3],PBM binding z-score [4],PBM binding z-score [5],PBM binding z-score [6],PBM binding z-score [7],PBM binding z-score [8]
GTACCAAGGTGAATAGGTCGTCGATGAGTAGGCG,2.07,2.91,1.67,-0.36,2.1,2.11,0.363,-0.13
ACCTCTAGGTAAAGATAGTTCAGTGAATGCAAAT,0.723,0.4,0.505,0.0276,0.0359,0.533,-0.346,0.268
CCGACTGGGGCATAAGGTTTCCATAAGCCAGCCC,-0.165,-0.272,-0.139,-0.156,-0.0441,-7.82e-06,-0.206,-0.137
ATATGTAGGTTGAGGGTCATTCAGGTTGGTTCGC,3.23,2.89,2.15,1.95,3.62,2.92,1.68,3.74
ATAAGTAGGTTACATCCGGGTCATTCAGGCTATG,2.83,3.41,2.17,1.37,3.12,3.72,2.7,3.19
CCTGCTAGCTCATGGTCAGCTAATCTACAGTATG,-0.424,-0.342,-0.0465,-0.0856,-0.437,-0.44,-0.771,-0.81
ACTAGTAGTTGAGACGAGGGCAACCGATAGGTTG,1.26,0.496,0.837,-0.186,0.422,2.71,-0.0205,0.686
TCAGACAGGTGAAGGTAACTTAGGTACGCAGTCG,0.872,0.797,0.756,1.19,1.14,1.86,0.691,0.508
TAGCCTAGGTCAGATCGGGCCAGTGTACGCTATA,2.17,2.57,3.6,-0.434,1.23,4.03,-0.0774,-0.614
ATCGAAAGGTCGACGAGGTAAGTATACACCGTTT,2.39,3.89,3.66,1.2,4.03,3.14,0.239,0.679
TCGAGTAGGTTAGTCGGGGCAGTCAGCCAACATA,0.699,-0.199,0.0307,0.125,-0.226,0.854,-0.302,-0.321
TCATATAGGTAAAGGTGAAGGTCGAACGATATGA,2.28,2.15,2.07,0.787,2.51,1.82,0.00279,0.402
CCTACTGGGCCATCAGCTCATTGATATCAACGTT,-0.431,-0.217,0.0511,-0.384,-0.717,-0.526,-0.399,-0.517
CGTCCAAGGTCAGAGAGGTCAGTGGATGCCGAGT,5.54,6.26,7.05,3.42,5.46,4.29,3.05,5.52
AATACAGGGTCACTCGGCCAGAGTAGGTACGAAT,3.24,5.28,5.06,3.27,5.63,3.4,0.907,2.84
TCACCAAGGTGAAGGTCGTTGATCCCTCTGTAGA,1.71,1.55,1.08,0.927,2.01,2.27,0.819,0.342
TCTCGGAGGACCCGAAAGGTCAGAGCTCGACATC,4.21,3.92,4.15,0.325,4.04,2.75,0.369,0.435
GTACCAAGGTGAATAGGTCGTTGCTGAGTAGGCG,1.71,2.56,1.13,-0.0766,1.53,1.8,0.155,-0.166
TCAAGTAGGTTAGTCGGGGCATTCAGCCAACATA,0.846,0.431,0.362,1.46,0.586,1.26,0.656,0.907

Sequence,PBM binding z-score [1],PBM binding z-score [2],PBM binding z-score [3],PBM binding z-score [4],PBM binding z-score [5],PBM binding z-score [6],PBM binding z-score [7],PBM binding z-score [8]
CGTGCTAGGTCATGGTCAGCTAATCTACAGTATG,3.2,3.97,4.74,1.87,2.75,3.12,1.2,0.319
TCAGACAGGTGAATGTAACTCAGGTACGCAGTCG,0.305,0.399,0.476,1.01,0.802,0.274,0.15,0.463
GGAACGAGGGCAAAGCTGATAGCATCTGTCGACG,0.567,1.03,1.5,2.13,0.836,0.546,-0.597,0.452
ACTAGCAGGCCGAGTTTGGGTCACTCAAACAAAG,1.65,1.04,0.63,-0.134,0.562,2.17,0.853,0.396
CCCAGTTGGTCAGGAGGTCACACACCGGATATGA,4.41,4.87,4.25,-0.0617,4.6,3.52,2.63,2.66
GCATATCGGTAATACAAGGTGAAAGTCCGATTGT,0.774,0.308,0.268,0.112,0.446,3.07,0.911,-0.28
GCTTACGGGTCAAAGGTTATAGAATGAATAGAAT,3.44,6.87,5.16,2.45,9.56,3.89,0.468,1.96
GCTAGTAGGCCATTTGGGTCACTCAATGACGGGC,2.03,0.972,1.33,0.0324,0.766,1.75,0.382,0.26
ACGGACAGGTGAGTGAAGGTAACTCAGCTGGACG,0.226,0.31,0.674,-0.495,0.344,1.69,-0.483,-0.502
CGAGCTAGGTCATTGACAGGACAGTGAATAGTAA,2.77,4.67,4.49,2.43,2.37,2.7,0.527,1.23
TGAATGCGGTTATAAGATCAGGGAACGTTGCAAA,-0.46,0.175,0.239,-0.906,-0.0523,-0.183,-0.559,-0.171
CGTCAATGTTCAAGGTAACGTAACAGAAAGCAGC,-0.0496,0.0962,0.453,0.148,0.198,1.56,1.19,0.0285
CCAGACAGGTGAAAGCTAACTCAGTCTGGTACGC,-0.273,0.135,0.254,-0.328,0.326,-0.0859,-0.832,-0.146
TCAGACAGGTGAAGGTCACTCAGGTACGCAGTCG,4.11,3.63,4.11,1.7,3.51,3.79,1.43,2.39
CAAACTAGGTCACGAAAGGTCTAAGTCGAATGAC,3.98,5.04,5.84,1.6,4.23,4.1,1.73,0.873
TCTTTTAGATCAATAGAGGTTAAGAAAGTGCGCT,1.25,1.22,1.09,0.967,1.58,2.4,-0.64,0.459
CATTACGGGTCAAGGTTATAGCACGGGTGGTACG,3.78,5.08,5.37,1.61,6.03,3.51,1.29,2.04
CCTGTTAGTTGACCATAAGGGCAACCGAAGCTCG,2.14,1.2,0.916,0.329,0.511,1.88,1.5,0.539
GCTTGTAGATCAAGGTTCAGAAAGACTAAGCTAA,0.239,0.226,0.173,1.09,0.62,-0.139,-0.807,1.33

Sequence,PBM binding z-score [1],PBM binding z-score [2],PBM binding z-score [3],PBM binding z-score [4],PBM binding z-score [5],PBM binding z-score [6],PBM binding z-score [7],PBM binding z-score [8]
ATACCGAGGTGATCGTGAGGTCGTTGATACTAAC,1.77,2.74,0.682,0.849,1.91,3.52,2.44,2.85
TCTGCTAGGACAACGATGGTCAGCTAATCTGCTA,-0.669,-0.181,0.34,0.112,-0.495,0.316,-0.704,-0.943
CCTACTGGGCCACGAGAGGTCATTGATTCAGTGA,3.75,3.95,3.64,0.702,4.15,4,1.33,3.47
TCTTGTAGATCAGCGGGTTAAGAAAGCTGGCCAA,0.0505,-0.0561,-0.559,0.982,0.349,0.0519,-0.241,-0.169
GCGACTGGGGCATCCGCAGGTTACCATAACTTAA,0.945,1.31,0.446,0.00577,0.41,1.21,-0.198,-0.454
ATCGAAAGGCCGAGGTGAGTATAGAGAAAGGGAA,0.669,0.835,1.25,-0.863,0.294,0.936,0.0762,-0.433
AGTCAAAGTTCACTAGGTAGCGTAAGATTCAGCT,3.47,4.95,5.68,4.01,3.68,1.66,-0.346,3.7
CGAACTAGTTCATCCAGGACAGTGAATACATTGA,0.846,1.12,1.39,3.28,0.593,2.23,1.07,3.24
GCTCGGAGGACAAGGTCAGAGGTTTGTCCGTAGA,3.27,3.12,3.27,0.666,2.53,3.07,1.42,1.2
GCAGACAGGTGAAACCCAGGTAACTCAGGGTGGC,0.254,0.543,0.3,-0.915,0.749,2.18,0.116,-0.563
AGAATGAGGTTAAGAGCAGGGAAACAGAATACAT,0.878,2,1.27,0.729,2.46,2.19,0.347,0.0105
ATCGAAAGGTCGACGAGGTGAGGATACACCGTTT,3.11,4.27,4.37,1.15,4.45,4.09,2.24,1.2
CAAACTAGGTCACAGAGGTCAAAATCCGTGCGTA,5.16,7.05,7.16,3.22,7.21,4.7,2.77,5.94
CCTAGCACGCCAATCTGGGTCACTCAAGGCTTGA,1.94,0.768,0.494,0.349,0.974,2.61,0.789,0.435
ACTATTAGTTGACTTAGGGTAACCGATACGACGC,0.611,0.744,0.754,0.853,0.525,2.77,1.43,0.184
ACAGACAGTTGATGAAGGTAACTCAGGCTATCAT,0.387,0.00583,0.279,0.223,0.183,0.764,0.154,0.0979
ACTAGCAGGCCAAGGGTCACTCAAGATTAGTCCG,3.86,4.17,3.74,0.678,3.93,2.65,0.199,1.29
CGAACTAGGTCATTGACAGGACAGAGAATAGTAA,2.47,4.41,4.12,2.25,2.5,2.8,0.787,1.26
CGTCCAAGGTCAATGCTAGTTCAGTGAAAGCATT,4.24,6.18,6.17,3.83,4.84,3.91,2.17,3.28
